According to PubChem BioAssay (NCI):
Compounds without any hit were thinned out: in the full panel of roughly 83,000, 20% have a hit.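 Treatment: one concentration, 48 hours, 96-well format. Scoring: percent growth, with anything below 10 considered active.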 Values without a mark were called inactive. Active and inactive are the calls of the source.

Assays:
Assay in all cases: NCI-60 one-dose screen, 48 h (100 = growth as untreated, 0 = no growth, -100 = all killed)
Conditions in all cases: 10 µM unless noted
[1] = system: HCT-15 colon
[2] = system: HT29 colon
[3] = system: SNB-75 CNS
[4] = system: SNB-19 CNS
[5] = system: U251 CNS
[6] = system: PC-3 prostate
[7] = system: SK-MEL-5 melanoma
[8] = system: UACC-62 melanoma
[9] = system: LOX IMVI melanoma
[10] = system: SK-MEL-28 melanoma

Compound | growth [1] | growth [2] | growth [3] | growth [4] | growth [5] | growth [6] | growth [7] | growth [8] | growth [9] | growth [10]
O=C1NN(C(=O)c2ccccc2)C(c2ccc(Cl)c(Cl)c2)=C/C1=C\c1ccccc1[N+](=O)[O-] | -28.1% [6.75 µM] (active) | 4.99% [6.75 µM] (active) | 25.1% [6.75 µM] | 24.3% [6.75 µM] | 14.7% [6.75 µM] | 9.01% [6.75 µM] (active) | -65.4% [6.75 µM] (active) | -69% [6.75 µM] (active) | -45.5% [6.75 µM] (active) | 27.8% [6.75 µM]
COc1ccc(C(=O)O)cc1.[Ag] | 102% | 103% | 110% | 106% | 103% | 77.1% | 46.5% | 108% | 88.7% | 110%
O=C1Nc2ccc(Br)cc2/C1=N/c1nc(-c2ccccc2)cs1 | 94.9% | 91.7% | 79% | 96.2% | 92.9% | 62.3% | 77.5% | 80.5% | 92% | 95%
COc1cc(C2CC(c3ccc(C)cc3)=NN2C=O)ccc1Oc1nc2c(c(=O)n(C)c(=O)n2C)n1C (centres undefined) | 94.3% | 72.6% | 93% | 67.2% | 92.7% | 74.3% | 58.1% | 94.5% | 60.6% | 106%
CCCCCCCCCCCCCCCCCC(=O)[O][Sn]([CH2]CCC)([CH2]CCC)[CH2]CCC | -82.6% (active) | -52.2% (active) | -96.8% (active) | -70.9% (active) | -89.3% (active) | -69.3% (active) | -99.9% (active) | -60.6% (active) | -92.7% (active) | -94.8% (active)
C[C@@H]1N=C(c2ccc3ccccc3c2)Nc2nc3ccccn3c2C1=O | 33.8% | 5.93% (active) | 37.1% | 53.3% | 32.5% | 52% | 35.3% | 48.8% | 48.5% | 59.9%
Cc1cc(Nc2c3ccccc3nc3ccccc23)ccc1NS(C)(=O)=O | 19.8% | 18.2% | 51.3% | 58% | 27.1% | 33.2% | 43.4% | 57% | 28.3% | 57.2%
CCOC(=O)c1ccc2c(c1)nc(-c1ccc(Cl)cc1)n2-c1cc(C(C)(C)C)[nH]n1 | 20.2% | 18.5% | 18.2% | 48% | 33.6% | 48.7% | 0.494% (active) | 25.5% | 27.8% | 36.2%
CS(=O)(=O)c1ccc(C(=O)N/N=C/c2ccc3c(c2)OCO3)cc1 | 100% | 88.9% | 94.4% | 98.5% | 92.3% | 92% | 106% | 98% | 96.5% | 114%
O=C(CCl)Nc1cc(O)c2c(c1)C(=O)c1cccc(O)c1C2=O | -82.2% (active) | -88% (active) | 7.38% (active) | -36.5% (active) | -96.2% (active) | -63.6% (active) | -95% (active) | -67.3% (active) | -68.2% (active) | 2.89% (active)
O=C(/C=C/c1cn(-c2ccccc2)nc1-c1ccccc1)OCc1cn(-c2cccc([N+](=O)[O-])c2)nn1 | 95.2% | 86.3% | 74.3% | 87.8% | 78.3% | 67.4% | 100% | 73.5% |  | 92.1%
Fc1cc(-c2cnc3nonc3n2)c(Cl)cc1Cl | 51% | 87.9% | 99.9% | 90.4% | 109% | 85.3% | 98.3% | 82.3% | 101% | 91.8%
CC1(C)CC(=O)c2cc3c(N)c(C(=O)Nc4ccc(Cl)cc4)sc3nc2C1 | 108% | 96.4% | 114% | 114% | 103% | 105% | 96% | 105% | 109% | 118%
CCCCCCCC/C=C/CCCCCCCC1=NC(C)(C)CN1c1ccccc1 | 80.5% | 66.8% | 90% | 87.8% | 84.5% | 64% | 92.4% | 75.2% | 85.3% | 103%
Cc1nn(-c2cccc(Cl)c2)c(C)c1N=Nc1ccc(Br)cc1 | 94.4% | 74.7% | 91.9% | 97.9% | 92.5% | 80.9% | 97.5% | 81.7% | 101% | 92.3%
O=C1OC(/C=C/c2ccccc2)=NC/1=C/c1ccccc1[N+](=O)[O-] | 97.9% | 98.2% | 82% | 104% | 100% | 92.7% | 99.8% | 110% | 89.1% | 97.3%
COc1ccc(C(=O)N2N=C(c3ccc(F)cc3)CC2c2cn(-c3ccccc3)nc2-c2ccccc2)cc1 (centres undefined) | 55.9% | 37.6% | 72.5% | 80% | 30.6% | 71.6% | 90.7% | 61% | 41.8% | 71.9%
O=C(CC(=O)C(F)(F)C(F)(F)C(F)(F)F)c1cc2ccccc2o1 | 108% | 103% | 92.2% | 107% | 97.5% | 91.1% | 106% | 104% | 92.4% | 105%
C=C1C[C@@]2(C)C(CC[C@]3(C)C2CC=C2C4CC(C)(C)C[C@@H](OC(=O)/C(C)=C\C)[C@]4(C(=O)O)CC[C@]23C)C(C)(C)C1=O (some centres undefined) | -16.7% (active) | -20.1% (active) | 52.5% | 27.6% | -47.9% (active) | -6.78% (active) | 26.4% | -12.6% (active) | -65.7% (active) | 2.5% (active)
Cc1cc2nc(CN)[nH]c2cc1C | 109% | 51.3% | 92% | 102% | 100% | 99.8% | 104% | 113% | 109% | 108%
CCOC(=O)Nc1ccc2nc(N3CCCCCC3)sc2c1 | 24.7% | 6.49% (active) | -8.82% (active) | 33.6% | 22.8% | 25% | 11.5% | 26% | 44.4% | 42.6%
O=C(Nc1cccc(-n2ccc3c(NC(=O)c4ccccc4)nccc32)c1)c1ccc(N2CCOCC2)c(C(F)(F)F)c1 | 14.1% | 2.15% (active) | -12.5% (active) | 43.3% | 15.5% | 23.7% | -68.6% (active) | 40.1% | 9.86% (active) | 32.8%
CCC1N=C(N)N=C(N)N1c1ccc(Cl)cc1 (centres undefined) | 105% | 72.1% | 91.7% | 106% | 58.8% | 62.6% | 49.5% | 100% | 68.6% | 101%
CCN1C(=O)N(CC)C2C1NN=c1s/c(=C\c3ccco3)c(=O)n12 (centres undefined) | 19.9% | 8.57% (active) | -1.06% (active) | 22.7% | 22.7% | 17.7% | 12.8% |  | 40.4% | 
O=C(CCCCCCN1CC(=O)N2[C@@H](c3ccc(Cl)c(Cl)c3)c3[nH]c4ccccc4c3C[C@H]2C1=O)NO | 92.3% | 33.8% | 6.3% (active) | 54.3% | 40.5% | 25.7% | 51.3% | 35.2% |  | 52.4%
COc1cccc(/C=N\Nc2ccc([N+](=O)[O-])cn2)c1O | 29.7% | 99.1% | 83.1% | 50.9% | 21.7% | 97.5% | 49.8% | 54.7% |  | 83.5%
C=CCN1C(=O)/C(=c2\sc3n(c2=O)C2C(NN=3)N(CC)C(=O)N2CC)c2ccccc21 (centres undefined) | 15.7% | 6.59% (active) | 23.8% | 26.8% | 22.8% | 22% | 18.5% | 26.1% |  | 62.4%
